Assay results from PubChem BioAssay AID1159580 (chemical genetic matrix, 2015).
Several values for one entry are separate records, joined by “and”; a condition that tells them apart may be missing. Equal entries are not always repeated. Screen size: about 5,500 compounds; about 2,000 (36%) were called active. About 18% were inconclusive and are not listed. No stated cut-off is given here; in the data, active means normalized growth mostly below about 0.91 (no sharp cut-off); inconclusive means no clear call, values can overlap the other calls; inactive means mostly above about 0.92. The list shows a part of the results.

Experiment: chemical genetic growth profiling, strain panel (AID 1159580);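 further: tested at 20 µM; growth read once vehicle control cultures reached saturation at 30 °C; 1 = growth at the plate median or of vehicle wells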
Details: S. cerevisiae deletion strains, growth OD
[1] = locus YHR030C, strain SLT2, stronger effect = lower value
[2] = locus YHR079C, strain IRE1, stronger effect = lower value
[3] = locus YJL095W, strain BCK1, stronger effect = lower value
[4] = locus YJR066W, strain TOR1, stronger effect = lower value
[5] = locus YLR113W, strain HOG1, stronger effect = lower value
[6] = locus YNL183C, strain NPR1, stronger effect = lower value
[7] = locus YOR231W, strain MKK1, stronger effect = lower value
[8] = locus YPL256C, strain CLN2, stronger effect = lower value

Measured: normalized growth

C=C(C)[C@@H]1CC[C@]2(C)CC[C@]3(C)[C@@H](CCC4[C@@]5(C)CC[C@H](O)C(C)(C)C5CC[C@]43C)C12 (some centres not stated)
inactive: [1] 1 | [2] 0.978 | [3] 0.993 | [4] 0.944 | [5] 0.992 | [6] 0.923 | [7] 0.99 | [8] 0.994

C=C(C)[C@@H]1CC[C@]2(CO)CC[C@]3(C)[C@H](CCC4[C@@]5(C)CC[C@H](O)C(C)(C)C5CC[C@]43C)C12 (some centres not stated)
active: locus YKL068W, stronger effect = lower value 1.09 [resistant]
inactive: locus YAL021C, strain ccr4, stronger effect = lower value 1.02 | locus YAL026C, strain drs2, stronger effect = lower value 1.01 | locus YAL030W, strain snc1, stronger effect = lower value 1.01 | locus YBL061C, strain skt5, stronger effect = lower value 1.02 | locus YBR009C, strain hhf1, stronger effect = lower value 1.01 | locus YBR021W, strain FUR4, stronger effect = lower value 0.984 | locus YBR023C, strain chs3, stronger effect = lower value 1.01 | locus YBR171W, strain sec66, stronger effect = lower value 1.02 | locus YBR229C, strain ROT2, stronger effect = lower value 0.995 | locus YBR231C, strain swc5, stronger effect = lower value 1.01 | locus YBR279W, strain paf1, stronger effect = lower value 1.01 | locus YCL011C, strain gbp2, stronger effect = lower value 1.01 | locus YCL016C, strain dcc1, stronger effect = lower value 1.01 | locus YCL029C, strain bik1, stronger effect = lower value 0.979 | locus YCL061C, strain MRC1, stronger effect = lower value 1.01 | locus YCL069W, strain vba3, stronger effect = lower value 1.01 | locus YCR088W, strain abp1, stronger effect = lower value 1.01 | locus YDL005C, strain med2, stronger effect = lower value 1 | locus YDL035C, strain GPR1, stronger effect = lower value 1.02 | locus YDL040C, strain nat1, stronger effect = lower value 1.01 | locus YDL074C, strain BRE1, stronger effect = lower value 1.01 | locus YDL101C, strain DUN1, stronger effect = lower value 0.991 | locus YDL185W, strain tfp1, stronger effect = lower value 0.977 | locus YDL192W, strain arf1, stronger effect = lower value 0.997 | locus YDR001C, strain nth1, stronger effect = lower value 1 | locus YDR069C, strain doa4, stronger effect = lower value 1 | locus YDR101C, strain arx1, stronger effect = lower value 0.977 | locus YDR137W, strain rgp1, stronger effect = lower value 1.01 | locus YDR159W, strain sac3, stronger effect = lower value 1.01 | locus YDR162C, strain NBP2, stronger effect = lower value 1.02 | locus YDR195W, strain ref2 0.972 | locus YDR297W, strain sur2, stronger effect = lower value 1.01 | locus YDR318W, strain mcm21, stronger effect = lower value 1.02 | locus YDR334W, strain swr1, stronger effect = lower value 0.996 | locus YDR335W, strain msn5, stronger effect = lower value 1 | locus YDR388W, stronger effect = lower value 1.01 | locus YDR392W, strain spt3, stronger effect = lower value 0.925 | locus YDR502C, strain sam2, stronger effect = lower value 0.997 | locus YEL003W, strain gim4, stronger effect = lower value 1 | locus YEL037C, strain rad23, stronger effect = lower value 0.977 | locus YEL061C, strain CIN8 (second series), stronger effect = lower value 1 | locus YEL061C, strain CIN8, stronger effect = lower value 1.02 | locus YER015W, strain faa2, stronger effect = lower value 0.996 | locus YER016W, strain bim1, stronger effect = lower value 1.01 | locus YER110C, stronger effect = lower value 0.99 | locus YER111C, strain swi4, stronger effect = lower value 1.01 | locus YER155C, strain BEM2 (second series), stronger effect = lower value 0.984 | locus YER155C, strain BEM2, stronger effect = lower value 0.992 | locus YER167W, strain BCK2, stronger effect = lower value 1 | locus YFR010W, strain ubp6, stronger effect = lower value 0.999 | locus YGL078C, strain dbp3, stronger effect = lower value 0.989 | locus YGL086W, strain mad1, stronger effect = lower value 0.973 | locus YGL167C, strain pmr1, stronger effect = lower value 1.01 | locus YGL173C, strain kem1, stronger effect = lower value 1.01 | locus YGL227W, strain vid30, stronger effect = lower value 1.02 | locus YGL240W, strain doc1, stronger effect = lower value 1.01 | locus YGL248W, strain PDE1, stronger effect = lower value 1 | locus YGL253W, strain hxk2, stronger effect = lower value 1.04 | locus YGR135W, strain pre9, stronger effect = lower value 1.01 | locus YGR252W, strain gcn5, stronger effect = lower value 1.05 | locus YHR013C, strain ard1, stronger effect = lower value 1.03 | locus YHR027C, strain rpn1, stronger effect = lower value 1 | [1] 0.995 and 0.997 | locus YHR079C, strain IRE1 (second series), stronger effect = lower value 0.992 | [2] 0.998 | locus YHR094C, strain hxt1, stronger effect = lower value 1 | locus YHR129C, strain ARP1, stronger effect = lower value 0.949 | locus YHR142W, strain chs7, stronger effect = lower value 1.06 | locus YHR200W, strain rpn10, stronger effect = lower value 0.998 | locus YIL066C, strain RNR3, stronger effect = lower value 0.993 | locus YIL073C, strain SPO22, stronger effect = lower value 1.01 | locus YIL125W, strain kgd1, stronger effect = lower value 0.986 | locus YIR030C, strain dcg1, stronger effect = lower value 0.989 | locus YJL092W, strain hpr5, stronger effect = lower value 1.01 | locus YJL095W, strain BCK1 (second series), stronger effect = lower value 1.01 | [3] 1.02 and 0.982 | locus YJL115W, strain asf1, stronger effect = lower value 1.01 | locus YJL129C, strain trk1, stronger effect = lower value 1.03 | locus YJL134W, strain LCB3, stronger effect = lower value 0.992 | locus YJL154C, strain vps35, stronger effect = lower value 0.998 | locus YJL164C, strain tpk1, stronger effect = lower value 1.01 | locus YJL166W, strain qcr8, stronger effect = lower value 1.01 | locus YJL168C, strain set2, stronger effect = lower value 0.994 | locus YJL187C, strain SWE1 (second series), stronger effect = lower value 0.996 | locus YJL187C, strain SWE1, stronger effect = lower value 1.01 | locus YJR043C, strain POL32, stronger effect = lower value 0.996 | [4] 0.932 | locus YJR075W, strain HOC1, stronger effect = lower value 1.01 | locus YKL009W, strain mrt4, stronger effect = lower value 0.963 | locus YKL160W, strain elf1, stronger effect = lower value 1.03 | locus YKL190W, strain CNB1, stronger effect = lower value 1.03 | locus YKR001C, strain vps1, stronger effect = lower value 0.976 | locus YKR026C, strain gcn3, stronger effect = lower value 1.01 | locus YKR091W, strain srl3, stronger effect = lower value 1 | locus YLL001W, strain dnm1, stronger effect = lower value 1.03 | locus YLL026W, stronger effect = lower value 1 | locus YLL041C, strain sdh2, stronger effect = lower value 1 | locus YLR027C, strain aat2, stronger effect = lower value 1 | locus YLR039C, strain RIC1, stronger effect = lower value 1.02 | locus YLR058C, strain SHM2, stronger effect = lower value 1.01 | locus YLR102C, strain apc9, stronger effect = lower value 0.991 | [5] 0.999 | locus YLR221C, strain rsa3, stronger effect = lower value 1.03 | locus YLR258W, strain gsy2, stronger effect = lower value 0.996 | locus YLR262C, strain YPT6 (second series), stronger effect = lower value 1 | locus YLR262C, strain YPT6, stronger effect = lower value 1.08 | locus YLR268W, strain sec22, stronger effect = lower value 0.964 | locus YLR320W, strain mms22, stronger effect = lower value 1.04 | locus YLR330W, strain CHS5, stronger effect = lower value 1 | locus YLR342W, strain FKS1 (second series), stronger effect = lower value 0.998 | locus YLR342W, strain FKS1, stronger effect = lower value 0.986 | locus YLR357W, strain rsc2, stronger effect = lower value 1.01 | locus YLR370C, strain arc18, stronger effect = lower value 1.02 | locus YLR371W, strain rom2, stronger effect = lower value 0.985 | locus YLR384C, strain iki3, stronger effect = lower value 1.01 | locus YLR418C, strain cdc73, stronger effect = lower value 1.01 | locus YML016C, strain PPZ1, stronger effect = lower value 0.985 | locus YML032C, strain rad52, stronger effect = lower value 1.02 | locus YML120C, strain ndi1, stronger effect = lower value 1 | locus YML124C, strain tub3, stronger effect = lower value 0.994 | locus YMR058W, strain fet3, stronger effect = lower value 1.02 | locus YMR078C, strain ctf18, stronger effect = lower value 0.973 | locus YMR125W, strain sto1, stronger effect = lower value 1.01 | locus YMR129W, stronger effect = lower value 1 | locus YMR205C, strain PFK2, stronger effect = lower value 1.03 | locus YMR223W, strain ubp8, stronger effect = lower value 1 | locus YMR231W, strain pep5, stronger effect = lower value 1.01 | locus YMR307W, strain GAS1, stronger effect = lower value 1.09 | locus YNL067W, strain RPL9B, stronger effect = lower value 1 | locus YNL071W, strain lat1, stronger effect = lower value 1.01 | [6] 0.939 | locus YNL209W, strain ssb2, stronger effect = lower value 1.01 | locus YNL233W, strain BNI4, stronger effect = lower value 0.999 | locus YNL248C, strain rpa49, stronger effect = lower value 1 | locus YNL250W, strain rad50, stronger effect = lower value 0.978 | locus YNL271C, strain bni1, stronger effect = lower value 0.976 | locus YNL298W, strain CLA4, stronger effect = lower value 1.01 | locus YNL307C, strain MCK1, stronger effect = lower value 0.988 | locus YNL322C, strain KRE1 (second series), stronger effect = lower value 1.01 | locus YNR049C, strain mso1, stronger effect = lower value 1.01 | locus YNR052C, strain pop2, stronger effect = lower value 0.998 | locus YOL012C, strain htz1 0.862 | locus YOL147C, strain pex11, stronger effect = lower value 0.992 | locus YOR001W, strain rrp6, stronger effect = lower value 0.98 | locus YOR061W, strain CKA2, stronger effect = lower value 0.994 | locus YOR069W, strain VPS5, stronger effect = lower value 0.99 | locus YOR070C, strain gyp1, stronger effect = lower value 1.01 | locus YOR080W, strain dia2, stronger effect = lower value 1.01 | locus YOR083W, strain WHI5, stronger effect = lower value 1.03 | locus YOR106W, strain vam3, stronger effect = lower value 1.02 | locus YOR136W, strain idh2, stronger effect = lower value 0.979 | locus YOR144C, strain elg1, stronger effect = lower value 0.997 | locus YOR184W, strain ser1, stronger effect = lower value 0.98 | [7] 0.995 | locus YOR265W, strain rbl2, stronger effect = lower value 1.02 | locus YOR270C, strain vph1, stronger effect = lower value 1.04 | locus YOR290C, strain snf2, stronger effect = lower value 1 | locus YOR316C, strain cot1, stronger effect = lower value 0.999 | locus YPL051W, strain arl3, stronger effect = lower value 1.02 | locus YPL078C, strain atp4, stronger effect = lower value 1.01 | locus YPL106C, strain sse1, stronger effect = lower value 1 | locus YPL240C, strain hsp82, stronger effect = lower value 1 | [8] 0.972 | locus YPR119W, strain clb2, stronger effect = lower value 0.993 | locus YPR141C, strain kar3, stronger effect = lower value 0.984 | locus YPR163C, strain tif3, stronger effect = lower value 1 | locus YPR167C, strain met16, stronger effect = lower value 1.01 | strain wtn01, stronger effect = lower value 0.946
